The sample as a whole holds a higher share of hits than the screen did.
Methyltransferases: Primary Screen for Target Class Profiling of Small Molecule Inhibitors of Methyltransferases; calls only at 40 µM; actives 3.9% (n = 25,000); AID 1745853, 2022; purified enzyme, MTase-Glo SAH luminescence; active compounds read low; call rule not given here
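Each enzyme was assayed with SAM and its substrate. SAH formation detected by MTase-Glo luminescence; single-point 40 uM screen[…].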
Of the large screens only hits and unclear results are named; the others gave an inactive call; ! = not active in a repeat.

COc1ccccc1CN1C(=O)c2cc3ccccc3n2CC1(C)C(=O)NCCCOC(C)C (configuration not stated)	none
CCC(=O)N1Cc2ccccc2CC2(CCCN2CC2CCOCC2)C1 (configuration not stated)	none
CC(C)c1ccc(N2C(=O)c3cc(-c4ccco4)nn3CC2(C)C(=O)NC2CCCCCC2)cc1 (configuration not stated)	none
Cc1ccc2c(c1)c(=O)[nH]c1c(C(=O)NCc3ccc4c(c3)OCO4)sc(=S)n12	Methyltransferases active
Cc1ccc(CN2CCC3(CC2)CC(c2ccccc2)C(=O)N3C)cc1F (configuration not stated)	none
O=c1c2ccccc2n2c(-c3cc(Cl)ccc3O)nnc2n1Cc1ccccc1	none
CCOCCCNC(=O)CCc1nnc2n(Cc3ccc(Cl)cc3)c(=O)c3ccccc3n12	none
CCCn1c(=O)c2ccc(Cl)cc2n2c(SCC(=O)Nc3cccc(Cl)c3)nnc12	none
C=Cc1ccc(Cn2nc3n(C)c(=O)c4ccc(C(=O)NC5CCCC5)cc4n3c2=O)cc1	none
CCC(=O)N1CCN(c2ccc(-n3c(=O)ccc4cnc5ccc(-c6cnc7ccccc7c6)cc5c43)cc2C(F)(F)F)CC1	none
COc1cccc(Cn2nc3n(C(C)C)c(=O)c4ccc(C(=O)NC5CCCCC5)cc4n3c2=O)c1	none
CC1CCN(c2cc(NC(=O)c3ccccc3)ncn2)CC1	none
CC1(C(=O)NC2CCCCC2)Cn2c(nc3ccccc32)C(=O)N1Cc1ccc(F)cc1 (configuration not stated)	none
O=C(NCCc1ccc(Cl)cc1)c1ccc2c(=O)[nH]c3c(C(=O)NC4CCCC4)sc(=S)n3c2c1	Methyltransferases active
O=C(CCc1nnc2n(Cc3ccc(F)cc3)c(=O)c3ccccc3n12)NCc1ccc(F)cc1	none
OCC1OC(Oc2cc(O)cc(/C=C/c3ccc(OC4OC(CO)C(O)C(O)C4O)cc3O)c2)C(O)C(O)C1O (configuration not stated)	none
Cn1c(=O)c2ccc(C(=O)NC3CCCC3)cc2n2c(=O)n(CC(=O)c3ccc(F)cc3)nc12	none
C=C[C@H]1[C@H](O[C@@H]2O[C@H](CO)[C@@H](O)[C@H](O)[C@H]2O)OC=C(C(=O)OC)[C@H]1CCO	Methyltransferases active
Cc1ccc(NC(=O)Cn2nc3n(Cc4ccc(F)cc4)c(=O)c4ccccc4n3c2=O)c(C)c1	none
COC(=O)C1=COC(OC2OC(CO)C(O)C(O)C2O)C2C1C=CC2(O)CO (configuration not stated)	none
Cc1nc2ccccc2n1CCNS(=O)(=O)c1ccc(Cl)cc1	none
CN(c1ccccc1CNc1nc(Nc2ccc3c(c2)CC(=O)N3)ncc1C(F)(F)F)S(C)(=O)=O	Methyltransferases active
Cc1ccc(CN2C(=O)c3cc4occc4n3CC2(C)C(=O)NC2CCCCC2C)cc1 (configuration not stated)	none
C[C@@H]1C(=O)O[C@H]2[C@H]1CC[C@@]1(C)C(=O)C=C[C@@](C)(O)[C@H]21	none
CCn1c(=O)n(CC)c2cc(S(=O)(=O)N3CCN(c4ccccc4OC)CC3)ccc21	none
CC(C)c1ccc(NC(=O)Cn2c(=O)oc3cc(S(=O)(=O)NCc4ccccc4)ccc32)cc1	Methyltransferases active
COc1cccc(-c2ccccc2NC(=O)C2CCN(Cc3ccccc3F)CC2)c1	none
Cc1ccccc1NC(=O)CSc1nnc2n(C)c(=O)c3ccc(C(=O)NC4CCCCC4)cc3n12	none
CCOc1ccc(CN2C(=O)c3cc4occc4n3CC2(C)C(=O)NC2CCCCC2C)cc1 (configuration not stated)	none
CC(C)OC(=O)C(C)Oc1ccc2c(=O)c(Oc3ccccc3Br)c(C(F)(F)F)oc2c1 (configuration not stated)	none
CCOC(=O)c1cc2n(n1)CC(C)(C(=O)NC1CCCCC1)N(c1cccc(OC)c1)C2=O (configuration not stated)	none
Cc1ccc(CNC(=O)N2CCn3cccc3C2C(C)C)cc1 (configuration not stated)	none
COc1cc(/C=C/C(=O)O[C@H]2[C@@H]3C=CO[C@@H](O[C@@H]4O[C@H](CO)[C@@H](O)[C@H](O)[C@H]4O)[C@@H]3[C@@]3(CO)O[C@@H]23)ccc1O	Methyltransferases active
CCN(CC)CC(O)CN1CCn2c3c(c4cc(C)ccc42)CCCC31 (configuration not stated)	none
O=C(Nc1ccccc1)N1CCC(Cc2cnc3ccccc3c2)CC1	none
CCCC1c2ccc(C)n2CCN1C(=O)Nc1ccccc1C (configuration not stated)	none
CCOc1ccc(CNC(=O)c2cc3n(n2)CC(C)(C(=O)NC2CCCCC2)N(C)C3=O)cc1OC (configuration not stated)	none
CCc1cc2c(cc3n2CC(C)(C(=O)NC2CCC(C)CC2)N(Cc2ccccc2Cl)C3=O)s1 (configuration not stated)	none
O=C(CCc1nnc2n(CCc3ccccc3)c(=O)c3ccccc3n12)N1CCN(c2ccc(F)cc2)CC1	none
COc1ccc2cc3n(c2c1)CC(C)(C(=O)NC1CCCCC1)N(Cc1cccnc1)C3=O (configuration not stated)	none
COc1ccc(CCc2nc3c(C)c(-c4c(C)noc4C)c(C)cc3n2CCN2CCOCC2)cc1	Methyltransferases active!
O=C(/C=C/c1ccc(O)cc1)OC[C@H]1O[C@@H](O/C(=C\c2ccccc2)C(=O)O)[C@H](O)[C@@H](O)[C@@H]1O	none
NCCc1ccc(O)c(O)c1	Methyltransferases active
CC1(C(=O)NCc2ccccc2)Cn2c(cc3ccccc32)C(=O)N1CCc1ccco1 (configuration not stated)	none
Cc1ccc(NC(=O)Cn2nc3n(C)c(=O)c4ccc(C(=O)NCC(C)C)cc4n3c2=O)cc1	none
Cc1ccc(CCNC(=O)CCc2nnc3n(Cc4ccccc4)c(=O)c4ccccc4n23)cc1	none
C=C1C(=O)O[C@@H]2C3=C(C)CCC[C@]3(C)CC[C@@]12O	Methyltransferases active
CC(C)OCCCNC(=O)C1c2c(n(C)c3ccccc23)SCC(=O)N1CCC1=CCCCC1 (configuration not stated)	none
Cc1cc(C)c(S(=O)(=O)n2cc(C)cc2C)c(C)c1	Methyltransferases active
CC[C@H](C)NC(=O)c1sc(=S)n2c1[nH]c(=O)c1cc(Cl)ccc12	Methyltransferases active
COc1ccc(OC)c(CN2C(=O)c3ccc(-c4ccco4)n3CC2(C)C(=O)NCc2ccccc2)c1 (configuration not stated)	none
CN(C)CCCC1(c2ccc(F)cc2)OCc2cc(C#N)ccc21 (configuration not stated)	Methyltransferases active!
CCCC1c2ccc(C)n2CCN1C(=O)Nc1cc(C)ccc1OC (configuration not stated)	none
NCC(CNc1nc(Nc2cccc(NC(=O)N3CCCC3)c2)ncc1I)C(=O)c1cccs1 (configuration not stated)	Methyltransferases active
O=C(O)COCCN1CCN([C@H](c2ccccc2)c2ccc(Cl)cc2)CC1	none
Clc1ccc(Cn2c(CN3CCCC3)nc3ccccc32)cc1	none
CC1(C(=O)NCc2ccc(F)cc2)Cn2cnc(C(=O)NCCc3ccco3)c2C(=O)N1C1CC1 (configuration not stated)	none
CC1CCCC(C)N1CCNC(=O)CCCc1nnc2n3nc(-c4ccccc4)nc3c3ccccc3n12 (configuration not stated)	none
